# Only some compounds are listed: those with a hit (about 21% of all), similar ones and a draw of the others.
# Shiga inhibitor = inhibitors of Shiga toxin in Vero cells. inhibition, % at 38.7 µM. hit rate 9.2% among 290,000. Vero cells, Shiga toxin protein synthesis inhibition reporter. AID 2315; in the data active = inhibition mostly above about 28%, no sharp cut-off; inactive = mostly below about 43%; also: 0% is about no effect
# NS1 function inh = blocks influenza NS1 protein function; Potency, µM (series often up to 46.1 µM), without a hit: top-dose activity, positive = more growth; hit rate 0.4% among 270,000; AID 2326; calls by dose curve; also: potency is read from the fitted curve at half-maximal effect; actives are rising curves; nearly all actives have a fitted effect of over 50% in size
#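 Growth recovery, yeast-based: influenza A NS1 expressed in S. cerevisiae causes slow growth, and suppressors are detected by OD600. The parent strain without NS1 is used as positive control.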
# Pf growth 48h = inhibits P. falciparum growth in the first generation, 48 h | P. falciparum luciferase growth in erythrocytes, 48 h | Potency, µM (doses to about 28.7 µM), without a hit: at the top dose activity change, negative = inhibition, most hits filed as inhibitors | hit rate 5.9% among 310,000 | AID 504832; also: potency is read from the fitted curve at half-maximal effect; % is scaled to controls: 0 for no effect and ±100 for the full control effect
#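 Growth was read as firefly luciferase luminescence after a 48 h, 37 C, 5% CO2 exposure of compounds to reporter-bearing P. falciparum cultures (0.1% parasitemia, 2% hematocrit final) in Albumax-supplemented RPMI 1640.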
# CHX counter = counter-screen hit for Shiga toxin inhibitors, cycloheximide. cell reporter, cycloheximide protein synthesis inhibition counterscreen. max response, %. hit rate 12% among 300,000; in the data active = max response mostly above about 13%, no sharp cut-off; inactive = mostly below about 14%; also: read at 38.3 µM for the half of the compounds with a filed dose; 0% is about no effect
# Pf growth 96h = P. falciparum growth inhibition at 96 hours | P. falciparum luciferase reporter growth, 96 h | hit rate 6.9% among 320,000 | Potency, µM (series often up to 28.7 µM), for inactives: at the highest dose activity change, negative = inhibition, hits mostly inhibitors; also: potency is read from the fitted curve at half-maximal effect; % is scaled to controls: 0 for no effect and ±100 for the full control effect
#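 Plates of compound plus infected erythrocytes (2% hematocrit, 0.05% parasitemia final) incubate 96 hours, 37 C, 5% CO2. Detection reagent added; reduced luminescence from the parasites' luciferase reporter flags inhibition.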
# Sm TGR inh = S. mansoni TGR enzyme inhibition; hit rate 3% among 360,000; AID 485364; Q962Y6; Potency, µM (doses to about 114 µM), inactives show at the top dose activity change, negative = inhibition, actives largely listed as inhibitors; purified TGR, DTNB reduction, TNB absorbance 405 nm; also: potency is read from the fitted curve at half-maximal effect; % is scaled to controls: 0 for no effect and ±100 for the full control effect; nearly all actives have a fitted effect of over 60% in size
#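 Kinetic colorimetric format: TGR-catalysed, NADPH-driven DTNB reduction monitored via TNB absorbance. Enzyme dispensed at 20 nM; compound exposure 15 min at room temperature before reaction start.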
# Starred values were filed as active, the others as inactive; i = inactive; ? = inconclusive; nt = no result shown. Unless noted, calls follow the shape of the dose curve; as a rule, active = well fitted curve in the direction sought with a large enough effect; inconclusive = small, poorly fitted or top-dose-only effect, or another doubt; inactive = no such curve, though single readings can be large; an effect the other way counts as inactive or inconclusive.
SMILES,Shiga inhibitor,NS1 function inh,Pf growth 48h,CHX counter,Pf growth 96h,Sm TGR inh
COc1cc2c(cc1OC)[C@@H]1Cc3ccc(OC)c(OC)c3CN1CC2,-3.3,1.1%,?,1.0,?,1.6%
COc1ccc(Cc2c(O)nc(SCC(=O)N3CCCCCC3)[nH]c2=O)cc1,37.9,6.0%,-23.0%,-2.7,-3.4%,-0.4%
O=C(O)c1ccc(COc2ccc(CO)cc2Cl)cc1,71.9*,-0.7%,76.0%,28.7*,12.9%,-8.6%
COc1cccc(CC(=O)NC2CCCN(Cc3ccc(Cl)cc3)C2)c1 (stereo not drawn),-9.4,18.0%,-14.6%,3.0,-24.1%,6.4%
CN(C)c1ccc(C2N3CC4(C)CN2CC(C)(C3)C4O)cc1 (stereo not drawn),-4.3,-91.9%,nt,-2.7,4.65µM*,1.9%
CCn1c(SCC(=O)N2CCCc3ccccc32)nnc1-c1c[nH]c2ccccc12,-12.1,-37.0%,?,-4.2,7.4%,-24.6%
Cc1ccc(OCC(=O)Nc2nnc(C3CCCO3)s2)c(Br)c1 (stereo not drawn),70.1*,nt,11.6%,15.4,?,-25.3%
CCOC(=O)CN(C)C(=O)C1CCCN1C(=O)OC(C)(C)C (stereo not drawn),88.4,nt,nt,56.3,nt,nt
Cc1cc(NC(=O)c2cccc(F)c2)ncc1NC(=O)c1ccco1,50.1,-13.4%,nt,21.2*,nt,-10.2%
CC(=O)c1c[nH]c(C(=O)Nc2ccc(N3CCCCCC3)cc2)c1,nt,nt,97.8%,nt,8.1%,-7.3%
COc1cc(OC)c(C2CC(=O)N3CN(c4ccccc4)CSC3=C2C#N)cc1OC (stereo not drawn),3.1,-84.7%,36.6%,-2.7,?,10µM*
CCOC(=O)C1CCN(c2c(C(=O)c3ccc(OCC)cc3)cnc3ccc(OC)cc23)CC1,nt,nt,nt,nt,nt,-5.2%
COc1ccc(S(=O)(=O)NN(C)C(=O)c2nn(-c3ccccc3)ccc2=O)cc1,-9.5,6.4%,?,-1.9,5.86µM*,-3.8%
O=c1[nH]c2ccccc2nc1/C=C(\O)C1CC1,-5.3,23.4%,31.5%,2.9,?,1.5%
CNC(=S)N/N=C(\C)c1ccc(-n2ccnc2)cc1,-18.3,2.4%,9.5%,-2.2,nt,-30.6%
O=S(=O)(c1ccc(F)cc1)N(CC(O)Cn1c2ccccc2c2ccccc21)c1ccccc1 (stereo not drawn),nt,nt,nt,nt,nt,-1.6%
CN(Cc1ccccc1)C(=O)Cn1ncc2c3ccccc3n(Cc3cccc(Cl)c3)c2c1=O,nt,nt,nt,nt,nt,2.5%
Cc1ccc(OCC(=O)NC(C)c2ccccc2)cc1 (stereo not drawn),-1.6,17.5%,-18.1%,-4.2,18.1%,6.9%
Cc1ccc(C(=O)Nc2onc3c2CCCC3)cc1,nt,nt,nt,nt,nt,-1.4%
O=c1c2c3c(sc2n(CCN2CCOCC2)c(=O)n1Cc1ccco1)CCCCC3,-1.7,?,?,2.8,2.62µM*,-6.1%
c1sc2[n+](c1C13CC4CC(CC(C4)C1)C3)CCS2,11.3,3.2%,2.33µM*,-0.9,2.94µM*,1.4%
COC(=O)c1ccc2c(c1)N(Cc1ccc(F)cc1)C(=O)c1ccccc1S2,nt,nt,nt,nt,nt,6.0%
Cc1c(NC(=O)CSc2nnc3c4ccccc4n(CCc4ccccc4)c3n2)c(=O)n(-c2ccccc2)n1C,-25.8,19.7%,-8.2%,-0.8,50.7%,-0.1%
CCOC(=O)c1ccc(Nc2cc(C)nc(-c3ccccc3)n2)cc1,27.4,1.0%,10.4µM*,-0.4,51.3%,-11.1%
COc1ccc([N+](=O)[O-])cc1/C=N/NC(=O)CNC(=O)c1cccc(F)c1,-12.4,-10.0%,26.4%,-2.3,1.85µM*,3.7%
SMILES,Shiga inhibitor,NS1 function inh,Pf growth 48h,CHX counter,Pf growth 96h,Sm TGR inh
Cc1ccc(S(=O)(=O)N2CCN(C(=O)NCc3ccc(F)cc3)CC2)c(C)c1,25.2,-2.5%,-29.1%,-2.4,0.0%,-0.5%
Oc1ccc(/C=N/NP(=S)(c2ccccc2)c2ccccc2)cc1O,24.3,15.2%,?,8.5,nt,2.1%
CCCNC(=O)c1onc(CSc2ccc(F)cc2)c1C(=O)NCCOC,nt,nt,-6.4%,nt,?,0.2%
COCc1c(C(=O)N(C)Cc2ccccc2N2CCCC2)oc2ccccc12,nt,nt,?,nt,9.28µM*,0.2%
Cn1c(SCC(=O)NNC(=O)Cc2ccccc2)nnc1-c1ccccc1,-12.5,10.2%,9.3%,-3.4,-29.4%,-11.8%
CCCN(CCC)CCNC(=O)c1sc2nc3n(c(=O)c2c1C)CCCCC3,nt,nt,nt,nt,nt,3.0%
CSCC[C@H](NC(=O)[C@@H]1Cc2ccccc2CN1)C(=O)Nc1ccc2c(c1)OCO2,33.6,4.8%,9.28µM*,48.1*,?,-14.4%
O=C(Nc1ncc(Cc2ccccc2)s1)C1=NCCN1,58.0*,-5.3%,16.1%,15.5,17.2%,10.2%
CC(C)COc1ccc(CN=C(N)N=C(N)N)cc1Cl,-4.0,-9.1%,2.94µM*,0.6,?,-4.9%
Cc1ccccc1OC(C)C(=O)Nc1ccc(S(=O)(=O)Nc2nccs2)cc1 (stereo not drawn),13.8,-12.1%,-1.4%,-4.8,-12.2%,17.6%
Cc1nccn1Cc1ccccc1,14.8,7.0%,41.5%,0.7,37.1%,-8.3%
COC12C(COC(N)=O)C3=C(C(=O)C(C)=C(N)C3=O)N1CC1C2N1C (stereo not drawn),1.5,2.4%,0.928µM*,-0.9,?,12.6µM*
CC(=O)c1cccc(Nc2nc(-c3sc(N)nc3C)cs2)c1,41.7,22.6%,?,20.2*,16.5µM*,-31.3%
Cc1ccnc(NC(=O)CCCc2ccccc2)c1,74.4*,-9.0%,125.5%,57.9*,24.7%,-0.8%
CC1(C)CC2CC(C)(CN2S(=O)(=O)c2cccc(C(=O)OCC(N)=O)c2)C1 (stereo not drawn),nt,nt,1.0%,nt,2.5%,39.8µM*
Cc1cnc(NC(=O)c2ccc(-c3ccc([N+](=O)[O-])cc3)o2)s1,nt,nt,?,nt,6.57µM*,-10.7%
Cc1ccc(/C=N/Nc2ccc(Cl)nn2)cc1,44.7*,-4.7%,70.5%,13.2*,0.0%,11.4%
Cc1ccc(NC(=O)N(Cc2cccnc2)Cc2ccco2)cc1C,-5.4,-9.4%,?,-3.8,?,-2.3%
CCOC(=O)N1CCC(N2C(=O)c3ccccc3C2Nc2ccc3c(C)cc(=O)oc3c2)CC1 (stereo not drawn),2.2,-31.3%,?,2.6,2.5%,-8.6%
CCS(=O)(=O)Nc1ccc(C2=NN(C(=S)Nc3ccccc3)C(c3ccco3)C2)cc1 (stereo not drawn),18.1,-2.8%,?,18.0*,?,-19.6%
CCOC(=O)c1c(N)sc(=S)c2c1CCC2,-25.6,18.8%,-27.4%,16.0,-0.3%,15.8µM*
CCOc1ccc(CCNC(=O)c2cc(C)on2)cc1OCC,-14.4,-1.5%,10.4µM*,9.3,?,-4.8%
COc1ccccc1-c1nc(-c2cccc(C)c2)no1,121.8*,-11.6%,421.4%,45.8*,?,0.1%
Fc1ccc(Br)cc1/C=N/N1CCN(c2ccccc2)CC1,nt,1.7%,28.9%,9.8,-11.5%,2.1%
CC(C)(C)C(=O)/C=C(\N)c1ccccn1,13.9,-3.7%,20.1%,12.0*,317.8%,2.6%
